Test [1] in a line: qHTS assay to identify small molecule antagonists of the estrogen receptor beta (ER-beta) signaling pathway - cell viability counter screen (AID 1259382).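 Note: HEK293T cells carrying ER-beta-UAS-bla reporter stimulated with estradiol; series mostly up to about 92 µM; nearly all actives have a fitted effect of over 55% in size.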 The method, boiled down: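 In this multiplexed counter screen, cells were seeded at 2,000 per well in medium with 2% charcoal-stripped FBS and incubated 6 hr before compound and 1nM final E2 were added. Sixteen hours later, ATP-based luminescence reported viability.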
In general terms: Quantitative high-throughput screening tests each substance at several concentrations.

Test [2] in a line: qHTS assay to identify small molecule agonists or antagonists of the thyroid stimulating hormone receptor (TSHR) signaling pathway - wild type cell line counter screen (AID 1259384; calls by dose curve). The method, boiled down: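 Counter screen in untransfected Hek293: compounds (15-point titration, triplicate) plus phosphodiesterase inhibitor Ro20-1724 added after 18 h plating; 30 min RT. Intracellular cAMP via competitive d2/cryptate immunoassay, 1 h incubation.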

Test [3] concerns the target Thyrotropin receptor (Homo sapiens) (UniProt P16473). The test is described as follows: qHTS assay to identify small molecule antagonists of the thyroid stimulating hormone receptor (TSHR) signaling pathway (AID 1259385; calls by dose curve; note: nearly all actives have a fitted effect of over 20% in size). The method, boiled down: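 Antagonist mode: compound-treated TSHR-expressing HEK293 cells were stimulated with 1.5 ng/mL TSH (final) in presence of Ro20-1724 for 30 min at RT. HTRF cAMP detection after 1 h; each compound tested at 15 concentrations, triplicate.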

Test [4] addresses Progesterone receptor (Homo sapiens) (UniProt P06401). Put plainly: qHTS assay to identify small molecule agonists of the progesterone receptor (PR) signaling pathway (AID 1346784; calls by dose curve; note: nearly all actives have a fitted effect of over 30% in size). The method, boiled down: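 Using charcoal-stripped serum (2%) to limit endogenous steroids, PR-UAS-bla HEK 293T cells received compounds for 16 hr at 37C after 6 hr plating; beta-lactamase FRET fluorescence was recorded following 2 hr substrate loading at room temperature.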

Test [5] has the same target. Put plainly: qHTS assay to identify small molecule antagonists of the progesterone receptor (PR) signaling pathway (AID 1346795; active = well fitted inhibition curve with a large enough effect in the signal ratio in the repeat runs, not every such curve was filed as active; the % refers to the signal ratio; note: potency is the fitted concentration of half-maximal effect). The method, boiled down: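 Inhibition of R5020-induced (1 nM final) beta-lactamase reporter signal in PR-UAS-bla HEK293T cells was scored by FRET fluorescence after overnight (16 hr) compound treatment.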
Test [6] can be described thus: qHTS assay to identify small molecule antagonists of the progesterone receptor (PR) signaling pathway - cell viability counter screen (AID 1346798). Note: series mostly up to about 92 µM; nearly all actives have a fitted effect of over 50% in size. The method, boiled down:
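ATP content as viability readout: CellTiter-Glo luminescence, 30 min room temperature, in PR-UAS-bla HEK293T cells after 16 hr compound/R5020 treatment at 37C and 5% CO2.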

Test [7] in a line: qHTS assay to identify small molecule agonists of the progesterone receptor (PR) signaling pathway - cell viability counter screen (AID 1346799; calls by dose curve; note: nearly all actives have a fitted effect of over 45% in size). The method, boiled down: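 Cytotoxicity in PR-bla HEK293T cells: 16 h compound, 37C; CellTiter-Glo added post-FRET read; luminescence after 30 min RT.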
Test [8] is described as follows: qHTS assay to identify small molecule antagonists of the TGF-beta/Smad signaling pathway - cell viability counter screen (AID 1346824). Note: nearly all actives have a fitted effect of over 50% in size. The method, boiled down: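 Cytotoxicity counter-screen run in the same wells as the beta-lactamase Smad reporter read: CellTiter-Glo luminescence after 30 min at room temperature. HEK 293T SBE-bla cells had 5 hr compound exposure at 37 C with TGF-beta1 (0.25 ng/mL stock).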

A short description of test [9]: qHTS assay to identify small molecule agonists of the TGF-beta/Smad signaling pathway - cell viability counter screen (AID 1346829). Note: top concentration of the series differs between compounds; nearly all actives have a fitted effect of over 45% in size. The method, boiled down: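 Compound-treated SBE-bla HEK 293T cells (5 hr, 37 C) were assessed for viability with CellTiter-Glo in parallel with the reporter read.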
Test [10] in a line: qHTS assay to identify small molecule agonists of the TGF-beta/Smad signaling pathway (AID 1346859; active = well fitted activation curve with a large enough effect in the signal ratio in the repeat runs, not every such curve was filed as active; the % refers to the signal ratio; note: series mostly up to about 77 µM). The method, boiled down: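 Stable Smad binding element-beta-lactamase HEK 293T cells; 5 hr compound exposure at 37 C under 5% CO2; 2 hr room-temperature substrate step; fluorescence excited at 405 nm, collected at 460 nm and 530 nm.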
In test [11] the target is Thyrotropin-releasing hormone receptor (Homo sapiens) (UniProt P34981). The test is described as follows: qHTS assay to identify small molecule antagonists of the thyrotropin-releasing hormone receptor (TRHR) signaling pathway (AID 1346877; active = well fitted inhibition curve with a large enough effect in the repeat runs, not every such curve was filed as active; note: series mostly up to about 51 µM). The method, boiled down: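 Following an 18 h incubation at 37 °C and a 2 h calcium dye load, TRHR-HEK293 cells were exposed to compound (5 min, room temperature) and challenged with TRH, 1 nM final.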
Sequence of Thyrotropin-releasing hormone receptor (Homo sapiens) (P34981 whole entry, looked up): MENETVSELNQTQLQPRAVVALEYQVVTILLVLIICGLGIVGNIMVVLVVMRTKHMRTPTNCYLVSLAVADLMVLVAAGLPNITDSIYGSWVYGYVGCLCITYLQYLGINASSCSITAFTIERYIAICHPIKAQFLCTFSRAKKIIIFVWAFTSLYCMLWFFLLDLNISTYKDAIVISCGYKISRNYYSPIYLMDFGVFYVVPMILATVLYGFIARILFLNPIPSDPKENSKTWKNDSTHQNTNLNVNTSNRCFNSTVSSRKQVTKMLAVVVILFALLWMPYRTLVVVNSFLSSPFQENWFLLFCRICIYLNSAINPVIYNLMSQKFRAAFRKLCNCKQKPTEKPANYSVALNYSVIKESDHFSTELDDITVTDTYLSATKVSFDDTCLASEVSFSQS

Test [12] shares this target. Put plainly: qHTS assay to identify small molecule agonists of the thyrotropin-releasing hormone receptor (TRHR) signaling pathway (AID 1346891; calls by dose curve;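 note: HEK293 cells expressing TRHR with calcium dye readout; series mostly up to about 58 µM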). The method, boiled down: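 In 1536-format, 1500 TRHR-Hek293 cells per well grew 18 h, took up calcium dye for 2 h at 37 °C, received compound, and were read kinetically; 15-point titrations, triplicates.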
A short description of test [13]: Caspase-3/7 induction in CHO-K1 cells by small molecules, qHTS cell viability counter screen (AID 1346979). Note: nearly all actives have a fitted effect of over 35% in size. The method, boiled down:
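To flag cytotoxic compounds, treated CHO-K1 wild-type cells were given CellTiter-Fluor at 16hr and read fluorescently after 1hr at 37C; the caspase-3/7 luminescence was measured in these same wells.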

A short description of test [14]: Caspase-3/7 induction in HepG2 cells by small molecules, qHTS cell viability counter screen (AID 1346981). Note: series mostly up to about 92 µM; nearly all actives have a fitted effect of over 30% in size. The method, boiled down: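 Viability determined by CellTiter-Fluor fluorescence in HepG2 wells also used for the luminescent Caspase-Glo 3/7 read. Compounds were present for 16 hr at 37 C, 5% CO2 before reagent addition.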
For test [15], the target named is Nuclear receptor subfamily 1 group I member 2 (Homo sapiens) (UniProt O75469). Put plainly: Human pregnane X receptor (PXR) small molecule agonists, qHTS assay (AID 1346982). Note: nearly all actives have a fitted effect of over 35% in size. Note: potency is the fitted concentration of half-maximal effect. The method, boiled down:
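Compound-induced hPXR transactivation of a CYP3A4 luciferase reporter was scored in HepG2 PXR-Luc cells over 24 hr at 37 C, 5% CO2, by luminescence.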

Test [16] is described as follows: Caspase-3/7 induction in HepG2 cells by small molecules, qHTS assay (AID 1346978). Note: nearly all actives have a fitted effect of over 15% in size. The method, boiled down: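 Caspase-3/7 induction was measured by Caspase-Glo 3/7 luminescence (30 min, room temperature) after a 17 hr compound exposure of wild-type HepG2 cells seeded at 2,000 per well and pre-incubated 5 hr.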
Test [17] in a line: Caspase-3/7 induction in CHO-K1 cells by small molecules, qHTS assay (AID 1346980). Note: nearly all actives have a fitted effect of over 15% in size. The method, boiled down: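 Luminescent Caspase-Glo 3/7 read (30min, room temperature) quantified apoptosis induction. Cells were wild-type CHO-K1, treated with compound for 17hr at 37 C and 5% CO2.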
Test [18] is described as follows: qHTS assay to identify small molecule agonists of the estrogen receptor alpha (ER-alpha) signaling pathway in the presence of an antagonist - cell viability counter screen (AID 1259386).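 Note: series mostly up to about 92 µM; cells exposed to compounds for 22 h at 37 °C before the viability read; nearly all actives have a fitted effect of over 30% in size.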 The method, boiled down:
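Viability counter screen using VM7Luc4E2 (full-length ER-alpha, four ERE-luciferase). The cells were treated with compounds alongside ICI-182,780 10.0nM for 22hr, and live-cell protease fluorescence was quantified with CellTiter-Fluor.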

A short description of test [19]: Human pregnane X receptor (PXR) small molecule agonists, qHTS cell viability counter screen (AID 1346977). Note: nearly all actives have a fitted effect of over 50% in size. The method, boiled down: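 Readout is CellTiter-Fluor fluorescence from PXR-Luc HepG2 cells. Plated cells rested 5hr, then were treated with compounds for 24hr at 37C and 5% CO2, with reagent present during the last hour.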

Unmarked numbers belong to inactive results. Records with an inconclusive call do not appear. Calls of active or inactive are those of the source. Unless noted, calls come from the whole dose curve; as a rule, active = well fitted curve in the direction sought with a large enough effect in the repeat runs; inconclusive = weak or mixed curves; inactive = no such curve, though single readings can be large; an effect the other way counts as inactive or inconclusive.

Sequence of Thyrotropin receptor (Homo sapiens) (P16473 whole entry, looked up): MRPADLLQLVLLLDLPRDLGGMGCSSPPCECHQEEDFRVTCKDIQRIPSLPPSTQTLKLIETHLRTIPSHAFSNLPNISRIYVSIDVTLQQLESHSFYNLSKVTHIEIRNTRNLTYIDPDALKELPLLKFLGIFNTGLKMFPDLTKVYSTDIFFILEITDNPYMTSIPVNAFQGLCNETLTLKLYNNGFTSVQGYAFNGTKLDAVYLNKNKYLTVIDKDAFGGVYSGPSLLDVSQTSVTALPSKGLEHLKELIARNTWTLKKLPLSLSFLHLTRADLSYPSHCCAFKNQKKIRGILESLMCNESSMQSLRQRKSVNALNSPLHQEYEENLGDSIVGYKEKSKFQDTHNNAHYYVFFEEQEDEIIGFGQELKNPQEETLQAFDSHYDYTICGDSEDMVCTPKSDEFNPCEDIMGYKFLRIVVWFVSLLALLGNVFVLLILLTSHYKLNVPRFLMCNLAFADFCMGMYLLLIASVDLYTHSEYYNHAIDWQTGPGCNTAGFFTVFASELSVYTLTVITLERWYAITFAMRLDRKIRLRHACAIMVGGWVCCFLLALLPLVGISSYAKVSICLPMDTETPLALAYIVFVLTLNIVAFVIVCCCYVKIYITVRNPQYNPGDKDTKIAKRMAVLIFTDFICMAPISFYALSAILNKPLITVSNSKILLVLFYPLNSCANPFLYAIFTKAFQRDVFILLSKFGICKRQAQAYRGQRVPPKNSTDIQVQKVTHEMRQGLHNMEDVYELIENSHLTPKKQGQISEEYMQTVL
Sequence of Nuclear receptor subfamily 1 group I member 2 (Homo sapiens) (O75469 whole entry, looked up): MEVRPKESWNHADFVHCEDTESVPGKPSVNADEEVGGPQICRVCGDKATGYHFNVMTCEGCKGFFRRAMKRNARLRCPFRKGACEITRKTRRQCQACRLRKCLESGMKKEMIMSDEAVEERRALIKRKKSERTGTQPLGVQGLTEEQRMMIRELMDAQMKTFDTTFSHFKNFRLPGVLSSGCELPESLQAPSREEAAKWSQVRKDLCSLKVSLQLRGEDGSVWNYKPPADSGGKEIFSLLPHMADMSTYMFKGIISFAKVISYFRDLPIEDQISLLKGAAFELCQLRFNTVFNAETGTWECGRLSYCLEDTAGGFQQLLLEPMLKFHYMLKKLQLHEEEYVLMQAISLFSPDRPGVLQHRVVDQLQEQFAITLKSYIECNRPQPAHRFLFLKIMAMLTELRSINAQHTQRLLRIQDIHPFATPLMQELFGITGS
Sequence of Progesterone receptor (Homo sapiens) (P06401 whole entry, looked up): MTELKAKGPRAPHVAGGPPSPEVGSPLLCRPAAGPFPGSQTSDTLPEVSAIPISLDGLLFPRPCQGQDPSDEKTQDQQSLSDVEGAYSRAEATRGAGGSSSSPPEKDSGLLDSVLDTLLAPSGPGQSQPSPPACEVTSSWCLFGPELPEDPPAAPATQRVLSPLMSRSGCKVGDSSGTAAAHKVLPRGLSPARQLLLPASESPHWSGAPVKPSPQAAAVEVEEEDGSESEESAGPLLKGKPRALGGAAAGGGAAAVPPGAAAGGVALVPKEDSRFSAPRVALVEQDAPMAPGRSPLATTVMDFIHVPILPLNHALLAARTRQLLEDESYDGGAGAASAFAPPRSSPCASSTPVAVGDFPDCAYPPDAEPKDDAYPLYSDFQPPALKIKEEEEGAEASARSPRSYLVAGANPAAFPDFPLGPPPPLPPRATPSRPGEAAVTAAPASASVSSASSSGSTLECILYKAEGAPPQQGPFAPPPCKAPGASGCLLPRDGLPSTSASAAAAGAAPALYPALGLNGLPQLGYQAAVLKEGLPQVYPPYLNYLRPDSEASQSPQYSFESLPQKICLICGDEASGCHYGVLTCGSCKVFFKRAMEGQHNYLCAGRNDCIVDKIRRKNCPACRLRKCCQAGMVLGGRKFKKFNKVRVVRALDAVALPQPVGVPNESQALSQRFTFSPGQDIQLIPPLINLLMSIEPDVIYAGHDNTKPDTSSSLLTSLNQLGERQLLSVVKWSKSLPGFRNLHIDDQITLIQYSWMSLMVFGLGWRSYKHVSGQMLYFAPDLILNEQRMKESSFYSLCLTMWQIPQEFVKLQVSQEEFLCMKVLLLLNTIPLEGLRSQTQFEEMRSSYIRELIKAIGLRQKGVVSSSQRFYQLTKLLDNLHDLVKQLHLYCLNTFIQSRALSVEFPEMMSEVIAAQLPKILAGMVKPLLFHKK

Consider `CC(=O)Nc1ncc([N+](=O)[O-])s1`, for which the compound was classed as inactive in test [1], in test [2], in test [3], in test [8], in [9] and in [10]. Moreover, the compound was classed as inactive in test [11] and in [12]. Also, the Potency entry in test [4], in [5], in test [6], in test [7], in test [13] and in test [14] was “inactive” in each case. Moreover, in [15], the Potency result is “inactive”.
For the compound `CC(=O)OC[C@H]1O[C@@H](OC(C)=O)[C@H](OC(C)=O)[C@@H]1OC(C)=O`, the compound was classed as inactive in [1], in test [2], in test [3], in [8], in test [9] and in test [10]. For the same compound, the compound was classed as inactive in [11], in [12], in test [16] and in test [17]. Further, the Potency result in test [4], in test [6], in test [7], in test [13], in test [14] and in test [15] was “inactive” each time.
`CCCCC(CC)CNC(=O)CC(C)OC(=O)CCC(=O)O` (configuration not stated): the compound was called inactive in test [1], in test [2], in [8], in [9], in test [10] and in test [11]. The outcome in test [12] and in [17] was inactive. The Potency result in test [18], in [4], in test [5], in test [7], in [19] and in test [13] was “inactive” throughout. Besides, the Potency entry in [14] and in [15] was “inactive” in each case.
As for `NC(=O)NNC(N)=O`, the call in test [1], in test [2], in test [8], in [9], in [10] and in test [11] was inactive. The outcome in test [12], in test [16] and in [17] was inactive. For the same compound, the Potency result in test [18], in test [4], in test [5], in test [7], in [19] and in [13] was “inactive” in each case. In test [14], the Potency result is “inactive”.
As to `CC1(N)CCC(C(C)(C)N)CC1` (configuration not stated), the call in [1], in test [2], in test [3], in [8], in test [9] and in test [10] was inactive. The compound was called inactive in test [11], in test [12], in [16] and in test [17]. Further, the Potency result in [5], in [6], in test [19], in test [13], in test [14] and in test [15] was “inactive” each time.
For `CN(C1CCCCC1)S(=O)(=O)c1ccccc1N`, the call in [1], in test [2], in test [3], in test [8], in test [10] and in [11] was inactive. In addition, the result in test [12], in [16] and in [17] was inactive. The Potency entry in test [4], in [6], in test [7], in test [19], in [13] and in [14] was “inactive” in each case. The Potency in [5] is 17.2 µM (active); in test [15], 27.3 µM (active).
Turning to `CC(C)=CC(C)(C)C`, the compound was classed as inactive in [1], in test [2], in test [3], in test [9], in test [10] and in [11]. Also, the compound was called inactive in test [12], in [16] and in test [17]. Also, the Potency result in [4], in test [6], in test [7], in test [19], in [13] and in test [14] was “inactive” each time. Moreover, the Potency entry in test [15] was “inactive”.
For the compound `CO/N=C(/C(=O)N[C@@H]1C(=O)N2C(C(=O)O)=C(Cn3nnc(C)n3)CS[C@H]12)c1csc(N)n1`, the compound was called inactive in [1], in [2], in test [8], in test [10], in test [11] and in test [12]. In addition, the result in [16] and in [17] was inactive. Besides, the Potency result in test [18], in test [4], in test [5], in [7], in test [19] and in test [13] was “inactive” throughout. Also, the Potency entry in test [14] is “inactive”.

The values are drawn from PubChem BioAssay (Tox21).
